About 4,600 (1.3%) of roughly 360,000 compounds were called active.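 How the source made its calls: active means percent inhibition above its own plate's cutoff, namely the mean of that plate's compound wells plus 3 SD; inactive means the rest.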 What follows is part of a selection rich in actives, with near analogues and random picks from the rest.

A word on the inhibition: it is the relative decrease from the control value, in per cent.

The target of the experiment is Muscarinic acetylcholine receptor M1 (Homo sapiens) (UniProt P11229). The experiment is described as follows: CHRM1 blockers of acetylcholine calcium response – CHO-K1 cells, Fluo-8 calcium fluorescence, 1536-well, primary screen (AID 588852).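 Further: peak over basal fluorescence ratio during 140 s after agonist addition; 0% = ACh EC80 plus DMSO and 100% = DMSO alone without agonist.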 Particulars: CHO-K1 hM1, Fluo-8 calcium fluorescence, ACh EC80 antagonist; at 3 µM; stronger effect = higher value.
Chain of Muscarinic acetylcholine receptor M1 (Homo sapiens) (P11229 whole entry, looked up): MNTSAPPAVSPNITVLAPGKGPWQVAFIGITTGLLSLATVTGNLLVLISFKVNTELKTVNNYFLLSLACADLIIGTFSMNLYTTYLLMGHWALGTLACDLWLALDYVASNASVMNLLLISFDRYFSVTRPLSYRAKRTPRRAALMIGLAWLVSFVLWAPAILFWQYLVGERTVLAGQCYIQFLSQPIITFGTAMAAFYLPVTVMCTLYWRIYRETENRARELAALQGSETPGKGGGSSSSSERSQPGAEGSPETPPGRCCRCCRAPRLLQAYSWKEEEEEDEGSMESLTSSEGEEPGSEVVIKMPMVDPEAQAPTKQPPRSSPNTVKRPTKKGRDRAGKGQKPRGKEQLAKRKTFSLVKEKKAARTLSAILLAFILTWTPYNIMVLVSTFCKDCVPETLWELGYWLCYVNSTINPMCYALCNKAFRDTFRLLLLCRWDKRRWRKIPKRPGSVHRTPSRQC
On to `Cn1nc(C(F)(F)F)c(C(=O)Nc2cccc(C(F)(F)F)c2)c1SCc1ccc(Cl)cc1`, for which the inhibition was 45.3% (active). `CC(C)c1nc2oc3c(N4CCN(C)CC4)ncnc3c2c2c1CCC2`: the inhibition is -4.82% (inactive). For the compound `O=C(COc1ccccc1)Nc1nonc1NC(=O)COc1ccccc1`, the inhibition is 3.1% (inactive). Consider `COc1ccccc1N(C)S(=O)(=O)c1ccc(C(=O)N2CCC(C(N)=O)CC2)cc1`, for which the inhibition is -7.95% (inactive). `Fc1ccc2[nH]c3c(N4CCSCC4)ncnc3c2c1`: the inhibition is 41.1% (active).

For `FC(F)(F)c1ccccc1Cc1c(-c2ccccc2)nc2c3ccccc3ccn12`, the inhibition was -26% (inactive). Regarding `OC(C#CCN1CCOCC1)(c1ccccc1)C1CCCCC1` (stereo not drawn), the inhibition is 50.9% (active).

Regarding `CC(OC(=O)c1ccc(NC(=O)CC#N)cc1)C(=O)Nc1ccc(S(=O)(=O)N2CCCC2)cc1` (stereo not drawn), the inhibition was 32.6% (inactive). As to `Cc1ccc(-c2c3c(=O)n(C)c(=O)n(C)c3cn2-c2ccccc2O)cc1`, the inhibition was 7.07% (inactive). On to `O=C(CCS(=O)(=O)c1ccccc1Cl)Nc1ccc(S(=O)(=O)Nc2ncccn2)cc1`, for which the inhibition is -5.9% (inactive). Turning to `O=C(COC(=O)/C=C/c1ccc(Br)o1)Nc1cccc(S(=O)(=O)N2CCOCC2)c1`, the inhibition was -15.6% (inactive). As for `CC1CCCCN1CCCNC(=O)Cn1ncc2c([nH]c3ccccc32)c1=O` (stereo not drawn), the inhibition is 3.02% (inactive). The value for `COc1ccccc1NC(=S)N1CCC(NC(=O)C23CC4CC(CC(C4)C2)C3)CC1` was -7.97% (inactive); that for `CC(C)(C)N(CC#CCC(O)(c1ccccc1)C1CCCC1)CCO` (stereo not drawn) was 83.9% (active); that for `CC12CN(Cc3ccccc3)CC(C)(CN(Cc3ccccc3)C1)C2=NO` was 38.2% (active). With `COc1ccccc1-n1c(SCC(=O)Nc2cccc(C(=O)O)c2)nnc1-c1ccccc1O`, the inhibition was -23.3% (inactive). On to `CCNC(=O)COC(=O)/C=C/c1c(C)nn(Cc2cccc(OC)c2)c1Cl`, for which the inhibition was -14.4% (inactive).

On to `COc1ccc(OC)c(C(=O)NC2CCCc3c2cnn3-c2cc(C)cc(C)c2)c1` (stereo not drawn), for which the inhibition was -5.27% (inactive). For the compound `CC(/C=C/c1ccccc1)=N\NC(=O)C1CC1(C)c1ccccc1` (stereo not drawn), the inhibition was -3.18% (inactive).

For `COc1cc(OC)cc(C(=O)NNC(=O)CNC(=O)c2ccc(Br)o2)c1`, the inhibition was 15.6% (inactive). To `C=CCOc1ccc(/C=C/C(=O)OCC(=O)NCC2CCCO2)cc1` (stereo not drawn) belongs -1.61% (inactive). To `Cn1nccc1NS(=O)(=O)c1ccc(F)cc1` belongs -14.9% (inactive). To `O=C(c1ccccc1Oc1ccccc1)N1CCN(c2ccc(F)cc2)CC1` belongs 4.1% (inactive); to `CC(C)c1nc2sc3c(c2c(=O)n1N)CC(C)(C)OC3`, -0.09% (inactive); to `CCOC1=C2[C@H]([C@H]3C(=O)N(c4ccccc4)C(=O)[C@H]3C1)[C@@H](c1ccccc1)N(S(=O)(=O)c1ccc(C)cc1)[C@H]2c1ccccc1`, -3.55% (inactive). In the case of `O=C(COc1ccccc1F)Nc1nc(-c2ccccn2)cs1`, the inhibition is -7.13% (inactive). In the case of `CC(=O)NS(=O)(=O)c1ccc2c(c1)Cc1cc(S(=O)(=O)NC(C)=O)ccc1-2`, the inhibition was -13.4% (inactive). To `CC(=O)Nc1cccc(Nc2ccc(C#N)cc2)c1` belongs -8.06% (inactive); to `CN(C)CC/C=C1\c2ccccc2CSc2ccccc21`, 96.1% (active); to `Nc1ncnc2c1ncn2[C@@H]1O[C@H](C(=O)NCC(F)(F)F)[C@@H](O)[C@H]1O`, -26.1% (inactive). As to `OC(c1ccccc1)C(CN1CCOCC1)c1ccccc1` (stereo not drawn), the inhibition is -25.3% (inactive). Turning to `Cc1ccc(C(=O)OCC(=O)N2CCCCCC2)cc1S(=O)(=O)N1CCOCC1`, the inhibition was -0.5% (inactive). `COc1cc(C(=O)NCc2cc3cc(Cl)ccc3n2C)cc(OC)c1OC`: the inhibition is -19.2% (inactive). To `CCOC(=O)C1CCN(Cc2ccc(-c3ccccc3)cc2)CC1` belongs 25.5% (inactive). As to `O=C(Nc1ccccc1Cl)/C(Cl)=C(\Cl)S(=O)c1ccccc1` (stereo not drawn), the inhibition was -6.91% (inactive). On to `CCN(CC)CCNC(=O)c1ccc(NC(=O)c2c(F)cccc2Cl)cc1`, for which the inhibition is -0.98% (inactive).

Consider `COc1ccc(CCNC(=O)COC(=O)Cc2cc(OC)c(OC)c(OC)c2)cc1`, for which the inhibition is -5.89% (inactive). Take `COc1ccc(CN2C3CCCC2CC(NC(=O)c2cccc(F)c2)C3)cc1` (stereo not drawn): the inhibition is 32.6% (active). To `COc1cccc(NC(=O)CN(C)C(=O)c2cc(Cl)nc3ccccc23)c1` belongs -8.88% (inactive); to `O=C(CCc1ccc(S(=O)(=O)N2CCOCC2)cc1)OCC(=O)c1ccc(Br)cc1`, 9.26% (inactive). The value for `CC1CCCN(CCOCCOc2ccccc2-c2ccccc2)C1` (stereo not drawn) was 5.61% (inactive); that for `CC(C)c1cccc(C(C)C)c1Nc1cn[nH]c1` was -0.55% (inactive).

In the case of `CCOC(=O)[C@H]1[C@H]2COc3ccc(Br)cc3[C@@H]2N2C(=O)CN(C)C(=O)[C@@]12C`, the inhibition was -4.45% (inactive). To `O=S1(=O)CC(N2CCN(c3ccccn3)CC2)CN1Cc1ccc(F)cc1` (stereo not drawn) belongs -1.35% (inactive); to `CCCCCCCCCCOC(=O)Cn1c(COc2cccc(OC)c2)[n+](C)c2ccccc21`, 58.2% (active); to `COc1ccccc1NC(=S)NC(=O)C(C)C`, -7.13% (inactive). Consider `O=C(Nc1c2c(nn1-c1ccccc1)CS(=O)(=O)C2)C1CCCC1`, for which the inhibition is -10.8% (inactive). To `CCOc1ccc(CCNC(=O)COC(=O)C2CCN(c3ccc(C(F)(F)F)cn3)CC2)cc1OCC` belongs 38.9% (active).

For `CCCCN1C(N)=NC[C@@H]1Cc1ccccc1`, the inhibition is -1.32% (inactive). In the case of `C[C@@H]1CN([C@@H](C)CO)C(=O)CCCn2nncc2CO[C@H]1CN(C)Cc1ccc(C(F)(F)F)cc1`, the inhibition was -8.15% (inactive). As for `N#C/C(=C/c1ccc(N2CCOCC2)o1)C(=O)N1CCOCC1`, the inhibition is -3.41% (inactive). To `COc1ccccc1CNc1nc(Nc2ccccc2Cl)c2sccc2n1` belongs 30.1% (active); to `Cc1cccc(CSc2nnc(C)c(=O)n2N)c1`, -6.73% (inactive).

Turning to `C[C@H]1CN([C@@H](C)CO)C(=O)CCCn2cc(nn2)CO[C@@H]1CN(C)S(=O)(=O)c1cccc(C#N)c1`, the inhibition was -7.84% (inactive). As for `CN(C)S(=O)(=O)N1CCC(Oc2cccc(C(=O)NCCCC3CCCC3)c2)CC1`, the inhibition was 26.7% (inactive). With `CCCC(=O)N1CCC1(C)C(=O)NCc1ccc(SC)cc1` (stereo not drawn), the inhibition is -8.63% (inactive). Consider `COc1ccc(NC(=O)c2cccc(Cl)c2)c[n+]1[O-]`, for which the inhibition was -8.94% (inactive). Take `CN(CC1CCCN(CCc2cccc(C(F)(F)F)c2)C1)C(=O)c1ccc2nc[nH]c2c1` (stereo not drawn): the inhibition was 84.4% (active). Regarding `COc1ccc(C(CNC(=O)c2cccnc2SC)N2CCOCC2)cc1` (stereo not drawn), the inhibition is -5.53% (inactive). `Cc1ccc(C)c(S(=O)(=O)N2CCN(c3ncnc4sccc34)CC2)c1`: the inhibition is 34.7% (active). On to `CC(NC(=O)c1ccccc1SCC(=O)N1CCCC1)c1ccccc1` (stereo not drawn), for which the inhibition is -16.6% (inactive). As for `Cc1c2cnn(CC(=O)NCc3ccccn3)c(=O)c2c(C)n1Cc1ccc(Cl)cc1`, the inhibition is -7.49% (inactive). With `COc1ccccc1OCC(=O)Nc1c2c(nn1-c1ccc(F)cc1)CS(=O)(=O)C2`, the inhibition is -12.4% (inactive). The value for `CCc1nc2ccc(C(=O)N3CCN(S(=O)(=O)CC)CC3)cn2c1N(C=O)CCC(C)C` was -13.9% (inactive). To `O=C(CSc1nc2ccccc2c(=O)n1CCCO)N1CCc2ccccc21` belongs -9.53% (inactive); to `N=c1c2c3c(sc2nc2n1CCCCC2)CCCC3`, 89.3% (active); to `CCN(CC(=O)N1CCCC1)S(=O)(=O)c1ccc(F)cc1`, -13% (inactive).

`Fc1ccc(CNCc2ccc(Br)cc2)cc1`: the inhibition is -0.53% (inactive).

As for `Cc1nc2c(OCC(=O)C(C)(C)C)cccn2c1N(C)Cc1cccs1`, the inhibition is -8.77% (inactive). To `C[C@@H]1CN([C@H](C)CO)C(=O)c2cc(-c3ccc(F)cc3)cnc2O[C@H]1CN(C)C(=O)c1ccc(F)cc1` belongs -3.76% (inactive). Take `CC1(C)CC(N2CCN(C(c3ccccc3)c3ccccc3)CC2)=CC(=[N+]2CCCCC2)C1`: the inhibition was 72.8% (active). To `CCCCCCCCCCOC(=O)Cn1c(COc2ccc(C)cc2)[n+](C)c2ccccc21` belongs 30.8% (inactive); to `O=C(NCc1ccco1)/C(=C\c1cccc([N+](=O)[O-])c1)NC(=O)c1ccco1`, -2.79% (inactive); to `CCOC(=O)N1CCN(C(=O)c2nn(-c3ccc(C)cc3)c(=O)c3c2c2ccccc2n3C)CC1`, 3.41% (inactive). As to `O=C(CN1CCCCCC1)Nc1ccc(S(=O)(=O)N2CCCCC2)cc1`, the inhibition is 33.1% (active). For `O=C(c1ccc(OC2CCN(C/C=C/c3ccc(F)cc3)CC2)cc1)N1CCCCC1`, the inhibition is 29.3% (inactive). To `CCC(C(=O)Nc1ccc(C(C)C)cc1)c1ccccc1` (stereo not drawn) belongs 37.1% (active); to `Cc1cccc(OCC(=O)OCC(=O)Nc2ccc(Cl)cn2)c1`, -3.17% (inactive). For `Cc1ccc2c(NC(=O)C3CC3)cccc2n1`, the inhibition is -22.4% (inactive).

In the case of `CC(C)(C)N1C(=O)c2c(C(=O)OCc3ccccc3)[nH]c(-c3ccccc3)c2C1=O`, the inhibition is -12.3% (inactive).

For the compound `CCCOc1ccc(N2CC(C(=O)Nc3ccccn3)CC2=O)cc1` (stereo not drawn), the inhibition is -17.6% (inactive). For `COc1ccc(OC)c(C2C3=C(N=c4s/c(=C\c5cccc(O)c5)c(=O)n42)c2ccccc2CC3)c1` (stereo not drawn), the inhibition was -14.9% (inactive).

Turning to `CSc1ncccc1C(=O)N1CCCC(Nc2ccc(F)c(F)c2)C1` (stereo not drawn), the inhibition was -21.9% (inactive).

As for `Cc1ccc(CN2C(=O)N/C(=C/c3cc(C)n(-c4ccccn4)c3C)C2=O)cc1`, the inhibition is -1.22% (inactive). The value for `COc1ccccc1C(=O)Nc1ccnn1C1CCN(C(=O)C(C)(C)C)CC1` was 47.4% (active); that for `COc1ccc(-c2[nH][nH]c(=O)c2NC(=O)c2ccc([N+](=O)[O-])cc2)cc1` was -25% (inactive); that for `CC1CN(C(=O)c2ccc3c(c2)OCO3)OC(c2ccccc2)O1` (stereo not drawn) was 1.63% (inactive). The value for `CCCCOc1ccc(C(C)(O)CCN2CCOCC2)cc1` (stereo not drawn) was -7.98% (inactive); that for `COc1cccc(CNn2cn[nH]c2=S)c1OCc1ccccc1` was -12.7% (inactive). `COc1ccc(CCNC(=O)CCNS(=O)(=O)c2cc(Br)cnc2N)cc1OC`: the inhibition was -19.1% (inactive). The value for `O=S1(=O)CCN(Cc2ccccc2)CC1` was -8.4% (inactive). To `O=C(N/N=C/c1ccc(OCC2COCCO2)cc1)c1ccc(Br)cc1` (stereo not drawn) belongs -0.51% (inactive). In the case of `CN(CC#CCC(c1ccccc1)c1ccccc1)C(C)(C)C`, the inhibition is 94.5% (active).

Source of the values: PubChem BioAssay AID588852 (The Scripps Research Institute Molecular Screening Center, 2011).
